Laboratory results as given in PubChem BioAssay (NCI).
This is part of a sample that, as a whole, favours compounds with a hit. Of some 83,000 tested, about 20% had one in any assay.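 Values shown are percent growth following 48 h exposure of cells in 96-well plates to a single concentration of compound; below 10 was considered active.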 Values without a mark were called inactive. Calls of active or inactive are those of the source.

System: SF-539 CNS
Experiment: NCI-60 one-dose screen, 48 h (100 = growth as untreated, 0 = no growth, -100 = all killed)
Conditions: 10 µM unless noted

| SMILES | growth |
| --- | --- |
| COc1cc(C2CC(C3C(=O)N(C)C(=O)N(C)C3=O)=NN2C=O)cc(OC)c1OC (stereo not given) | 104% |
| C=C1CCC2C3(C)COC(c4ccccc4)OC3CCC2(C)C1C/C=C1/C(=O)OCC1OC(C)=O (stereo not given) | 105% |
| Clc1ccc(C2=NN(c3ccc(Cl)cc3)C(c3cccc(Nc4ccnc5cc(Cl)ccc45)c3)C2)cc1 (stereo not given) | 96.5% |
| CC(=O)N1N=C(c2ccc(Nc3nc(NCCO)nc(NCCO)n3)cc2)CC1c1ccc(Cl)cc1 (stereo not given) | 90.2% |
| O=C(c1ccccc1)c1ccc(Oc2ccc([N+](=O)[O-])cc2[N+](=O)[O-])cc1 | 55.3% |
| O=C(C(=O)N1CCOCC1)c1cn(CCCn2cc(C(=O)C(=O)N3CCOCC3)c3ccccc32)c2ccccc12 | 102% |
| CC(C)CC1NC(=O)C(CCCN)NC(=O)C(C(C)C)NC(=O)C2CCCN2C(=O)C(Cc2ccccc2)NC(=O)C(CC(C)C)NC(=O)C(CCCN)NC(=O)C(C(C)C)NC(=O)C2CCCN2C(=O)C(Cc2ccccc2)NC1=O (stereo not given) | -82.5% (active) |
| Cc1csc(C#Cc2cncc(O)c2)n1 | 108% |
| COc1cc(/C=C/C(=O)C(C(=O)/C=C/c2ccc(OC(=O)CCNC34CC5CC(CC(C5)C3)C4)c(OC)c2)C(=O)CCNC23CC4CC(CC(C4)C2)C3)ccc1OC(=O)CCNC12CC3CC(CC(C3)C1)C2 (stereo not given) | -23.7% (active) |
| C/C=C(/C(=C/C)c1ccc(O)cc1)c1ccc(O)cc1 | -3.67% (active) |
| COc1cc(/C=C/C(=O)CC(=O)/C=C/c2ccc(OC(=O)CCNC34CC5CC(CC(C5)C3)C4)c(OC)c2)ccc1OC(=O)CCNC12CC3CC(CC(C3)C1)C2 | -18.2% (active) |
| Oc1c(Cl)cc(Cl)c(Cl)c1Cc1c(O)c(Cl)cc(Cl)c1Cl | 21.4% |
| COc1cc(C2CC(c3ccc(C)cc3)=NN2C=O)ccc1OCCN(C)C (stereo not given) | 89.5% |
| NS(=O)(=O)c1cc(C2(O)NC(=O)c3ccccc32)ccc1Cl (stereo not given) | 97.7% |
| CCn1cnc(C[C@H](NC(=O)[C@H](CCCCNC(=O)Nc2cc(C(F)(F)F)cc(C(F)(F)F)c2)NC(=O)Nc2cc(C(F)(F)F)cc(C(F)(F)F)c2)C(=O)OC)c1 | -66.4% [100 µM] (active) |
| CS(=O)(=O)N1CCN(Cc2cc3nc(-c4cccc5[nH]ncc45)nc(N4CCOCC4)c3s2)CC1 (tested in a mixture with another compound) | 3.67% (active) |
| CN(C)c1ccc(-c2nc3ncc(Br)cc3o2)cc1 | 91.4% |
| COc1ccc(-c2cc(-c3nnc(SCC(=O)Nc4ccc(C(C)=O)cc4)n3-c3ccccc3)c3ccccc3n2)cc1OC | 97.4% |
| Nc1nc(NC2CC2)c2ncn(C3C=CC(CO)C3)c2n1 (stereo not given) | 118% |
| C[C@]12CCC(=O)C=C1CC[C@H]1[C@@H]3C[C@@H](O)[C@](O)(C(=O)CO)[C@@]3(C)C[C@H](O)[C@@]12F | 91.9% |

| SMILES | growth |
| --- | --- |
| NS(=O)(=O)c1cc2c(cc1Cl)NC=NS2(=O)=O | 103% |
| COc1cnc2c(c1)C(=O)c1c-2n(CCCn2ccnc2)c(=O)c2cc(F)ccc12 | -60.6% (active) |
| NC(=O)c1cc(Br)cc(Br)c1NS(=O)(=O)c1ccccc1 | 98.6% |
| CN(C)c1ccc(-n2nc3ccccc3n2)cc1 | 86.1% |
| CC1CN(C2CCCCC2)C(=O)NC1=O (stereo not given) | 106% |
| O=C1C=CC(=O)N1c1ccccc1N1C(=O)C=CC1=O | 100% |
| Cc1n(Cc2ccc3ccccc3c2)c2ccccc2[n+]1Cc1ccc2ccccc2c1 | -56.4% (active) |
| C[C@H]1O[C@@H](O[C@H]2[C@@H](O)C[C@H](O[C@H]3[C@@H](O)C[C@H](O[C@H]4CC[C@]5(C)C6C[C@@H](O)[C@]7(C)[C@@H](C8=CC(=O)OC8)CC[C@]7(O)C6CC[C@@H]5C4)O[C@@H]3C)O[C@@H]2C)C[C@H](O)[C@@H]1O (stereo not given in full) | -96.2% (active) |
| O=C(CNc1ccc2c(c1)C(=O)c1ccccc1C2=O)Nc1ccc2c(c1)C(=O)c1ccccc1C2=O | -69.3% (active) |
| Cc1sc2nc(N3CCCCC3)[nH]c(=O)c2c1C | 97.9% |
| NC(=NCCCCCCN=C(N)/N=C(\N)Nc1ccc(Cl)cc1)/N=C(\N)Nc1ccc(Cl)cc1 | 0.167% (active) |
| COc1cc(NC(=O)NCc2ccco2)ccc1-c1ccc(NC(=O)NCc2ccco2)cc1OC | -1.88% (active) |
| CSc1nc(Nc2ccc(S(=O)(=O)Nc3ccon3)cc2)c(C#N)c(-c2ccc(Cl)cc2)n1 | 106% |
| COP(=O)(OC)C(c1ccc(O)cc1)(c1ccc(O)cc1)c1ccc(O)cc1 | 107% |
| C=C1CCC2C(C)(COC(=O)CC)C(OC(=O)CC)CCC2(C)C1C/C=C1/C(=O)OCC1OC(=O)CC (stereo not given) | -64.3% (active) |
| Cc1cnc2nc(-c3ccc(N(C)C)cc3)cn2c1 | 100% |
| Cc1ccc2nc3c(n2c1)C(=O)C(=O)c1ccccc1-3 | -90.1% (active) |
| CC(C)=CCCC(C)c1ccc(C)c2c1OCN(CC1CCNCC1)C2 (stereo not given) | 76.9% |
| CCOc1cc(/C=C/C(=O)C(C(=O)/C=C/c2ccc(OC(=O)CNc3nc4ccccc4[nH]3)c(OCC)c2)C(=O)CNc2nc3ccccc3[nH]2)ccc1OC(=O)CNc1nc2ccccc2[nH]1 | -33.4% (active) |
| COc1ccc(C(=O)/C=C/c2cccc(Nc3ccnc4cc(Cl)ccc34)c2)cc1 | 28.4% |
